High-throughput results from PubChem BioAssay.
HPGD block = inhibitors of human 15-hydroxyprostaglandin dehydrogenase (HPGD); P15428; purified HPGD, NADH fluorescence kinetic, PGE2 substrate; Potency, µM, without a hit: top-dose activity change, negative = inhibition, most hits filed as inhibitors; actives 4.3% (n = 150,000); note: potency is the fitted concentration of half-maximal effect
Target sequence (P15428 whole entry, looked up): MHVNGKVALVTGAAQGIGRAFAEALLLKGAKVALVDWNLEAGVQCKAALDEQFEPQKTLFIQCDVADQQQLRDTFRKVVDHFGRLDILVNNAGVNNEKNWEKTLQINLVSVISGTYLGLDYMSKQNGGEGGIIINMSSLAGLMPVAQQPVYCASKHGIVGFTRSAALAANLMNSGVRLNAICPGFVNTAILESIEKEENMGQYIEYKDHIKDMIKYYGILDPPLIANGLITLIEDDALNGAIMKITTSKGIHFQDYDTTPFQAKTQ
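NADH formation kinetics: reaction with 30 uM PGE2 and 1 mM NAD+ (final), 20 nM enzyme, Tris-HCl pH 8 with Tween 20, after 15 min compound preincubation at room temperature. Fluorescence change, last versus first of five reads.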
PNC assembly inh = inhibitors of perinucleolar compartment assembly | PC3M PTB-GFP, PNC prevalence imaging, 16 h; stronger effect = lower value | activity change (PNC), negative = inhibition, % at 10 µM | actives 3.1% (n = 140,000) | AID 2417;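 active = readout at or below -70, meaning at least 70% loss of cells showing the perinucleolar compartment, a nuclear body marking cancer cells; inconclusive = readout between -30 and a set limit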;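 note: plate controls were DMSO wells for no effect and camptothecin positive control wells for full effect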
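PC3M cells stably expressing PTB-GFP, 750–1000 cells/well, treated 16 h at 37 °C with compound (23 nl of library stock), in duplicate. After paraformaldehyde fixation and Hoechst stain, imaged at 20x; PNC prevalence scored by image analysis.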
IMPase Li cell = IMPase inhibition in cells with lithium potentiation; actives 0.35% (n = 210,000); Potency, µM (top dose mostly 59.4 µM), inactives show at the highest dose activity, negative = IMPase inhibition, hits mostly inhibitors; CHO-M1 cells, IP1 TR-FRET (IP-One), carbachol + lithium; AID 1457; active = well fitted curve in the direction sought with a large enough effect; inconclusive = small, poorly fitted or top-dose-only effect, or another doubt; inactive = no such curve, though single readings can be large; an effect the other way counts as inactive or inconclusive;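 note: IP1 builds up when IMPase is blocked and the TR-FRET signal falls; potency is the fitted concentration of half-maximal effect; plate controls were basal vehicle for no effect and high inhibitor control for full effect; nearly all actives have a fitted effect of over 50% in size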
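Test compounds were applied to CHO-M1 cells previously cultured for 16–30 h at 2000 per well. A small lithium amount accompanied them; after 30 min at 37C, IP1 was quantified by TR-FRET.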
12-hLO inh = 12-hLO (ALOX12) enzyme inhibition. P18054. purified 12-hLO, xylenol orange hydroperoxide absorbance. Potency, µM (series often up to 57.1 µM), for the others: at the highest dose activity change, negative = inhibition, hits mostly inhibitors. actives 0.12% (n = 150,000). AID 1452; active = well fitted curve in the direction sought with a large enough effect; inconclusive = small, poorly fitted or top-dose-only effect, or another doubt; inactive = no such curve, though single readings can be large; an effect the other way counts as inactive or inconclusive; note: potency is the fitted concentration of half-maximal effect; nearly all actives have a fitted effect of over 55% in size
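Hydroperoxide formation by human 12-lipoxygenase from 40 uM arachidonic acid was followed colorimetrically via ferric-xylenol orange complex, using the 573/405 nm absorbance ratio. Enzyme concentration was 150 nM, with 30 min reaction at room temperature.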
ALDH1A1 inh = ALDH1A1 (human) enzyme inhibition; P00352; Purified ALDH1A1, NADH fluorescence, propionaldehyde substrate; Potency, µM (titrated, usually from 75.3 µM), inactives show at the top dose activity, negative = inhibition, most hits filed as inhibitors; actives 7.3% (n = 220,000);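 note: potency is the fitted concentration of half-maximal effect; plate controls were no enzyme wells and a reference inhibitor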
Target sequence (P00352 whole entry, looked up): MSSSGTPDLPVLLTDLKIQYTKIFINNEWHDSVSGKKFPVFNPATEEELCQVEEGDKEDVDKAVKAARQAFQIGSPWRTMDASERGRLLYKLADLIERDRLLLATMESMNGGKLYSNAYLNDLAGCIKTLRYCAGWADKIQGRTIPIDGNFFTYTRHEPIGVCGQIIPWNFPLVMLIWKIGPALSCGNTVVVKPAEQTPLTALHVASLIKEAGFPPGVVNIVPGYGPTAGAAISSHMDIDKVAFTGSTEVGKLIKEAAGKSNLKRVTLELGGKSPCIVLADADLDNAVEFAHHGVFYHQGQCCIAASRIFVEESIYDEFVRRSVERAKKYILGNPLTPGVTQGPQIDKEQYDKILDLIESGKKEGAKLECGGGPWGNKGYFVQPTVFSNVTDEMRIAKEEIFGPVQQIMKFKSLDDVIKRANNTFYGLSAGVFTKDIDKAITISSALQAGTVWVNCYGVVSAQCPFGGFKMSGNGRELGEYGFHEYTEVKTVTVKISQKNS
IMPase inh = IMPase inhibition in cells | CHO-M1 cells, IP1 accumulation, HTRF TR-FRET ratio | inhibition (IP1 accumulation), % at 46.1 µM | 120,000 tested, under 10 active; active = well fitted curve in the direction sought with a large enough effect in the signal ratio, not every such curve was filed as active; inconclusive = small, poorly fitted or top-dose-only effect, or a change in a side signal; inactive = no such curve, though single readings can be large or run the other way; the % refers to the signal ratio;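 note: cells stimulated with carbachol in lithium chloride buffer; plate controls were DMSO basal wells for no effect and reference inhibitor wells for full effect; higher means more IMPase inhibition seen as more IP1 and lower FRET ratio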
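Measured: the HTRF emission ratio (665/620 nm) plus the 620 nm donor channel, each fitted to the Hill equation to give AC50. Cells were CHO-M1 given compounds up to 46 uM and a 30 min carbachol stimulation at 37C.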
An asterisk follows results filed as active; ? = inconclusive; . = no result shown; [ ] = another dose, or the depositor's remark. A selection: hits, their analogues and other compounds. The true share with any hit is near 11%. Unless noted, calls come from the whole dose curve; as a rule, active = well fitted inhibition curve with a large enough effect (not every such curve was filed as active); inconclusive = small, poorly fitted or top-dose-only effect, or another doubt; inactive = no such curve, though single readings can be large or run the other way. Unless noted, % is set by controls: 0 for no effect and ±100 for the full control effect.

SMILES	HPGD block	PNC assembly inh	IMPase Li cell	12-hLO inh	ALDH1A1 inh	IMPase inh
CCCC[n+]1ccn(C2=C([O-])c3ccccc3C(=O)/C2=N\S(=O)(=O)c2ccccc2)c1	-14.6%	42.1	-1.6%[38.3 µM]	-16.2%	?	10.3
COc1ccc(-n2c(=S)[nH]c3c(oc4ccccc43)c2=O)cc1	-26.1%	29.8	6.31µM*	-10.4%	-4.4%	.
COCC(=O)N1CCC2(CCCN(C(c3ccccc3)c3ccccc3)C2)CC1	-11.3%	.	18.3%	-11.2%	10.9%	.
Cc1ccc(/C=C2/NC(=O)N(Cc3ccccc3)C2=O)o1	25.1µM*	-2.5	7.1%	-19.4%	3.55µM*	.
O=C(CNc1ccc2c(c1)OCO2)N/N=C\c1cn(Cc2ccccc2)c2ccccc12	-15.8%	-20.2	10.0%	-1.8%	4.47µM*	.
CCn1c(=N)c(C(=O)NCc2ccccc2)cc2c(=O)n3cc(C)ccc3nc21	.	.	.	.	.	-0.4
CCCOC(=O)c1c(-c2ccc(C)cc2C)csc1NC(=O)C1C2CCC(O2)C1C(=O)O (centres undefined)	22.4µM*	-12.4	-2.2%	-5.5%	?	.
COc1ccc(C(=O)c2ccccc2)c(O)c1O	-20.9%	.	3.8%	0.2%	-3.4%	.
COc1ccc2c(c1)c(CCN1C(=O)c3ccccc3C1=O)cn2C(=O)c1ccco1	?	-3.5	8.91µM*	-3.3%	?	-10.3
Nc1ncnc2c1nc(Br)n2[C@@H]1O[C@H]2COP(=O)(O)O[C@@H]2[C@@H]1O	.	.	-0.4%	.	-0.4%	.
O=[N+]([O-])c1ccccc1N=Nc1c(O)[nH]c2ccc(S(=O)(=O)O)cc12	3.98µM*	.	-1.0%	-0.2%[11.4 µM]	-8.3%[13.5 µM]	.
CCN1C/C(=C/c2ccc(OC)c(O)c2)C(=O)/C(=C/c2ccc(OC)c(O)c2)C1	.	.	0.0%	.	1.1%	.
NCCC[C@@H](CC(=O)N[C@@H]1CCNC[C@H]1C(=O)N[C@H](CC(=O)N[C@@H](CCC(=O)O)CC(=O)O)Cc1c[nH]c2ccccc12)NC(=O)C[C@H](CO)NC(=O)[C@@H]1CNCC[C@H]1N	-4.5%	.	8.8%	2.2%	?	.
O=C(O)c1ccc(/C=N/NC(=O)c2cc(-c3cccs3)nc3ccccc23)cc1	?	-106.7*	-1.8%	-1.0%	?	.
O=C1CCCN1c1ccc(S(=O)(=O)Nc2ccc3c(c2)OCCO3)cc1	-5.1%	?	9.9%[38.3 µM]	-2.8%	-7.3%	10.1
CC(/C=N/n1c(-c2cccnc2)n[nH]c1=S)=C\c1ccccc1	3.16µM*	39.1	-10.3%[38.3 µM]	2.7%	?	3.9
Cc1cccc(C(=O)Nc2sc3c(c2C(=O)NC(C)C)CCCC3)c1	.	.	.	.	.	-16.3
COc1ccc(NC(=O)CC2Sc3ncnn3C2=O)cc1 (centres undefined)	7.94µM*	24.3	3.9%	-2.3%	0.398µM*	6.8
O=C(NCC1CCCO1)c1ccc2c(=O)n(CC3CCCO3)c(=S)[nH]c2c1 (centres undefined)	-16.1%	?	13.6%[38.3 µM]	4.8%	11.2µM*	1.5
C=C[C@H]1CCC=C2C(=O)CCC[C@@H]21	-4.6%	.	2.1%	.	-4.8%	.
C[C@@]12CC[C@@H]3c4ccc(O)cc4CC[C@H]3[C@H]1C[C@@H](O)[C@H]2O	3.8%	.	-4.5%	-1.4%[25.6 µM]	-5.0%[20.9 µM]	1.8[20.6 µM]
Cc1nc(-c2cccc(S(=O)(=O)N3CCOCC3)c2)cs1	25.1µM*	19.4	-0.9%	-0.5%	4.47µM*	8.5
C[C@@H](CN1CCC(Cc2ccccc2)CC1)[C@H](O)c1ccc(O)cc1	.	.	.	-8.9%	.	13.2
CC(=O)Nc1ccc(NC(=O)Cn2nc([N+](=O)[O-])c(Br)c2C)cc1	.	.	2.9%	.	3.1%	.
COCCn1c(=O)[nH]c2cc(C(=O)NCC3CCCO3)ccc2c1=O (centres undefined)	?	-3.8	-2.0%[38.3 µM]	-0.2%	?	1.0
SMILES	HPGD block	PNC assembly inh	IMPase Li cell	12-hLO inh	ALDH1A1 inh	IMPase inh
COc1ccc(OC)c2[nH]c(=O)c(CCNC(C)=O)cc12	-4.1%	?	5.4%[38.3 µM]	-1.9%	9.9%	-7.2
Cc1ccc(C)c(C(=O)CSc2n[nH]c(C(C)C)n2)c1	15.8µM*	-7.5	-4.8%[38.3 µM]	-2.4%	-5.2%	-7.5
CN1CCc2c(sc3c2c(=O)n(-c2ccccc2)c2nnc(SCc4ccccc4)n32)C1	?	7.3	52.1%[38.3 µM]	-6.6%	25.1µM*	22.0
N#Cc1cc(C(=O)c2cc(Cl)ccc2O)cn(-c2ccccc2)c1=O	-15.3%	2.5	-5.5%	-1.7%	-4.8%	.
O=C(O)c1ccc(CO)o1	-4.5%	.	-12.3%	1.6%	12.7%	.
CCOC(=O)CCN1C(=O)[C@H]2[C@H]3[C@H](O)[C@H](O)C/C(=N/NC(=O)OCC)[C@@H]3CC[C@@H]2C1=O	.	.	.	.	2.0%[13.5 µM]	.
CCOc1ccc(NC(=O)C2CC(=O)NC(=Nc3ccc(Cl)c(Cl)c3)S2)cc1 (centres undefined)	.	.	.	.	.	0.9
C=C(C)Cn1c(SCC#N)nc2ccccc2c1=O	-15.3%	9.0	8.6%[38.3 µM]	-5.3%	10µM*	-2.3
CCCS(=O)(=O)NCCc1cc2cc(C)c(C)cc2[nH]c1=O	-23.2%	-100.0*	4.3%	-7.4%	1.3%	-5.0
O=C(O)CCC(=O)c1ccc(Cl)cc1	2.5%	.	1.8%	-0.5%[11.4 µM]	-1.9%[13.5 µM]	.
COc1cc(-c2c(C#N)c(N)nc(SCc3ccncc3)c2C#N)cc(OC)c1OC	12.6µM*	?	4.7%[38.3 µM]	-3.0%	29.1%	?
N#C/C(=C\c1ccc(N2CCCCC2)o1)C(N)=O	.	.	33.9%	.	-10.9%	.
CCOC(=O)c1nnc(-c2ccccc2)o1	-11.4%	?	29.6%[38.3 µM]	-2.2%	13.1%	?
c1ccc(Cc2nnc3sc(-c4cccs4)nn23)cc1	8.91µM*	-25.9	18.9%[38.3 µM]	4.7%	2.82µM*	-1.0
O=C1C2C3C=CC(C3)C2C(=O)N1/N=C/c1cn(Cc2ccc(F)cc2)c2ccccc12 (centres undefined)	-8.6%	12.9	11.6%[38.3 µM]	-1.2%	25.1µM*	0.5
Cc1ccc(C(=O)Nc2nc(C)c(C(=O)Nc3ccc4c(c3)CCC4)s2)cc1	?	-88.9*	-3.6%	0.4%	?	9.3
Nc1ccc2c(c1)C(=O)N(CC1CCCO1)C2=O (centres undefined)	-5.0%	26.8	-0.4%	8.4%	8.91µM*	-0.4
COc1ccc2c(c1)O[C@H](c1ccc3c(c1)OCO3)[C@@H](OC(=O)NCCOc1ccccc1)C2=O	4.5%	.	10.4%	.	?	.
O=C(O)CC12CC3CC(C1)CC(n1ncc(NCC4CCCO4)c(Cl)c1=O)(C3)C2 (centres undefined)	.	.	.	.	25.1µM*	.
COCCN1C(=O)c2ccccc2C(C(=O)N2CCN(c3ccccn3)CC2)C1c1ccc(F)cc1 (centres undefined)	-22.9%	-100.0*	4.8%	-1.3%	0.5%	5.6
CCSC1=N/C(=C\c2ccc(C(=O)O)cc2)C(=O)S1	-23.9%	-17.2	-2.5%[38.3 µM]	-2.8%	-8.4%	5.2
O=C(NCc1ccco1)c1cccc2ccccc12	14.1µM*	-18.7	-15.4%[38.3 µM]	-1.9%	-7.1%	-13.1
Cc1nn(-c2nnc(NC3CCCCC3)nn2)c(C)c1Br	15.8µM*	-8.8	19.0%	-3.8%	14.1µM*	.
CCC1OCCC=CC1C (centres undefined)	.	.	.	.	5.0%[13.5 µM]	.
CC(C)=NOC[C@@H](C)[C@H](OCc1ccccc1)C(C)C	.	.	.	.	-0.3%[13.5 µM]	.
CC(C)CNC(=O)CSc1nnc(-c2cccc(S(=O)(=O)N3CCCCC3)c2)o1	-22.4%	-127.5*	?	-4.2%	2.2%	?
